CTSL1 counter – blocks F. hepatica cathepsin L1 in PFM18AAP counter-screen. recombinant F. hepatica cathepsin L1, Z-Leu-Arg-MCA fluorescence. inhibition, % at 5.96 µM. hit rate 0.49% among 300,000. AID 1906;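 active = inhibition above the mean of all tested compounds plus 3 SD, set per screening campaign, cut at about 17% in these data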;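 note: 0% = plate median of test compound wells and 100% = 1 µM Z-Phe-Ala-diazomethylketone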
HNF4A DNA FP – change in binding of human HNF4 alpha to DNA | P41235 | HNF4a-FITC DNA binding, fluorescence polarization, 1 h | activity change, % at 10 µM | hit rate 0.3% among 360,000; in the data active = activity change above about 30%, passing the limit was not always enough
PHOSPHO1 inh – PHOSPHO1 (human) inhibition | Q8TCT1 | recombinant PHOSPHO1, absorbance phosphatase assay | inhibition, % at 13.3 µM | hit rate 1.1% among 290,000 | AID 1565; in the data active = inhibition above about 60%
Rpn11 inh – Rpn11 (human) deubiquitinase inhibition; O00487; human 26S proteasome, Ub4-pepOG fluorescence polarization; 20S core pre-blocked with epoxomicin; inhibition, % at 20 µM; hit rate 0.59% among 360,000; AID 588493;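 active = inhibition at 20 µM, scaled to each plate's controls, above about 33%, limit read from the data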
TPT1 inhibitor – C. albicans TPT1 enzyme inhibition. hit rate 0.81% among 300,000. recombinant caTPT1, FP RNA substrate dephosphorylation. inhibition, % at 5 µM. AID 1962;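 active = inhibition above the mean of all tested compounds plus 3 SD, set per screening campaign, cut at about 24% in these data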;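 note: plate controls were DMSO alone for no effect and ferristatin control at 100 nM for full effect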
NRP1-CendR mod – modulators of CendR peptide binding to human neuropilin-1. O14786. hit rate 0.85% among 360,000. FAM-RPARPAR peptide binding to NRP-1, fluorescence polarization. inhibition, % at 25 µM;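 active = inhibition or corrected inhibition above about 18%, plus a signal ratio from 0.5 to 1.5, limit read from the data, passing the limit was not always enough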
Target sequence (O14786 whole entry, looked up): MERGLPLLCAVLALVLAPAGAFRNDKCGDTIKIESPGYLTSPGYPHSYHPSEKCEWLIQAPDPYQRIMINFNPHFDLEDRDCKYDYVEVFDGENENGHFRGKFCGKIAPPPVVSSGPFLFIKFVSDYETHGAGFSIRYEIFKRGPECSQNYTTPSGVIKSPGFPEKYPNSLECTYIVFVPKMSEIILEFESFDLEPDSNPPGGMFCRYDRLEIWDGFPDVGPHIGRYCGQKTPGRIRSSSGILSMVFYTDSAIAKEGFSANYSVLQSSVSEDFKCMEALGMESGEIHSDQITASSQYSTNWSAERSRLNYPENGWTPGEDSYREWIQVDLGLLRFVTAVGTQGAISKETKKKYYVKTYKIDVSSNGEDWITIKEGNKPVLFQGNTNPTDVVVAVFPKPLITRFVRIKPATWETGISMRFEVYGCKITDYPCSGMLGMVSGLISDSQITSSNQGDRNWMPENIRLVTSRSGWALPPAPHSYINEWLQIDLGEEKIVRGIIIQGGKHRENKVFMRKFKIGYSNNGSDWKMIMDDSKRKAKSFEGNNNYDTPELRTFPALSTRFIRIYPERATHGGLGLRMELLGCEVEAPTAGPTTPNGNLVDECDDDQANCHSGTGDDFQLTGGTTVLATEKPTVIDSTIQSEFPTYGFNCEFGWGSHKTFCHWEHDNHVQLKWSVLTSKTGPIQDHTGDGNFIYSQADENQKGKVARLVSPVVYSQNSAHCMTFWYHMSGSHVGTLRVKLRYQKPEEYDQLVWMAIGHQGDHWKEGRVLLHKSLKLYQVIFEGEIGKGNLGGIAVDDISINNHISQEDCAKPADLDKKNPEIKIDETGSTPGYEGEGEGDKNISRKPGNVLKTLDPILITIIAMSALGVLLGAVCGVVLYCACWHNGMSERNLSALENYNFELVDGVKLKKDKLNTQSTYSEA
* = called active by the depositor; / = not tested or not shown. This is a sample that favours compounds with a hit; in the whole collection about 3.3% have one here.

SMILES | CTSL1 counter | HNF4A DNA FP | PHOSPHO1 inh | Rpn11 inh | TPT1 inhibitor | NRP1-CendR mod
Cc1onc(-c2ccccc2)c1C(=O)Nc1c(C)n(C)n(-c2ccccc2)c1=O | 3.8 | 0.2 | 16.7 | 6.7 | -3.4 | 38.2*
CC1=CC(C)C2(CO)COC(c3ccc(O)cc3)C1C2C (centres undefined) | -3.5 | 0.5 | 15.4 | 4.7 | -8.7 | -0.1
CC(C)c1onc(C(=O)NCc2cccs2)c1[N+](=O)[O-] | 22.6* | 0.2 | -19.6 | 4.1 | -0.4 | 1.2
CC(=O)c1cccc(NC(=O)c2ccc(OCc3c(C)noc3C)cc2)c1 | / | -3.0 | / | 0.1 | / | 2.6
CC1(C)CC(=O)C2=C(C1)OC1=C(C(=O)CC(C)(C)C1)C2(C)C | -2.0 | / | -11.9 | / | -3.1 | /
Cc1ccc(/C=N/NC(=O)c2cc3c(ccc4ccccc43)o2)o1 | / | 6.8 | / | 2.8 | / | 6.8
COCCCN(C(=O)c1cc(C)oc1C)c1c(N)n(CC(C)C)c(=O)[nH]c1=O | / | 6.4 | / | 0.6 | / | 2.0
CCOC(=O)c1ccc(N=Cc2nc(-c3ccccc3)oc2OC(C)=O)cc1 | 30.9* | -0.8 | 6.7 | 6.9 | 0.0 | -18.1
Cc1cc(C)c(NC(=O)CN(C)CC(=O)Nc2cccc(S(=O)(=O)N(C)c3ccccc3)c2)c(C)c1 | / | -2.0 | / | 0.2 | / | 1.7
COC(=O)C1N2C(=O)[C@@H](NC(=O)COc3ccccc3)[C@H]2SC1(C)C (some centres undefined) | -6.2 | -3.5 | / | -6.3 | 2.8 | 31.1*
O=C(N/N=C/c1ccccc1)c1ccc(-c2ccccc2)cc1 | -0.9 | -3.2 | 44.4 | 2.0 | -2.1 | 0.1
CC(=O)Nc1ccc(NC(=O)C(C)n2nc(C)c([N+](=O)[O-])c2C)cc1 (centres undefined) | -4.7 | 1.5 | 38.9 | 3.1 | 2.2 | 7.5
CCCCOc1ccc(S(N)(=O)=O)cc1 | 0.2 | -2.1 | 0.1 | -2.4 | -2.1 | -0.2
Cc1ccc(C(=O)CSc2nnc(-c3ccc4[nH]c(C)c(C)c4c3)o2)cc1C | 9.4 | -1.3 | 74.2* | 4.8 | 1.9 | -18.3
Cn1c(SCC(=O)N/N=C/C=C\c2ccco2)nc2ccccc21 | -0.1 | -8.5 | 73.4* | -25.5 | 2.7 | -29.3
Cc1cc(NC(=O)CSc2nc(N)c(NC(=O)c3ccco3)c(=O)[nH]2)no1 | -4.1 | 4.3 | 22.5 | -0.7 | 5.7 | -7.9
FC(F)(F)c1cccc(NC(=S)NNC(=S)NCc2ccccc2)c1 | 7.9 | -5.6 | 103.5* | 5.6 | -0.4 | 4.2
Cc1ccc(S(=O)(=O)N(C)C)cc1NC(=S)NCCCn1ccnc1 | -1.5 | 4.3 | 12.2 | -6.9 | -0.1 | 11.1
CC(C)(C)S(=O)(=O)N1Cc2ccc(CO)cc2[C@@H]1CCO | / | -1.6 | / | -9.2 | / | 6.6
Cc1ccc(C2/C(=C(/O)c3ccccc3)C(=O)C(=O)N2CCN2CCOCC2)o1 (centres undefined) | -4.3 | 2.3 | 75.5* | -5.6 | 4.0 | -11.8
Cc1nc(NC(=O)CC(C)C)sc1-c1csc(Nc2ccc(Cl)cc2Cl)n1 | -0.6 | 12.2 | 54.9 | 5.4 | 1.8 | -13.4
CC(C)n1c(=O)c2ccccc2n1Cc1cn(C2CCCC2)nn1 | / | 2.0 | / | -2.4 | / | -12.8
COc1ccc(/C=N/NC(=O)c2c(-c3ccccc3)noc2C)cc1 | 3.8 | 1.7 | -5.8 | -7.5 | 0.7 | 1.8
COC(=O)c1ccc2nc(-c3cccc(Cl)c3)c(Cc3ccccc3OC)n2c1 | / | 10.0 | / | 31.4 | / | -5.8
CCCCC(O)(CCCC)C(=O)NN(C(=O)OC)c1ccccc1 | -0.1 | -0.9 | 7.3 | -2.6 | 0.2 | 31.4*
O=C(C1CCC(=O)N(C2CCCC2)C1)N1CCN(Cc2cccc(F)c2)CC1 (centres undefined) | 5.2 | -3.7 | 75.1* | -4.3 | -2.8 | -6.1
C=CCNC(=O)c1onc(CSc2ccc(F)c(F)c2)c1C(=O)NCC=C | -2.0 | -1.0 | / | -1.5 | -1.8 | 25.2*
CCn1cc(C(=O)Nn2cnnc2)c(=O)c2ccc(C)nc21 | -0.9 | -4.5 | / | -3.2 | -1.9 | -13.8
COc1ccc(Cn2c(-c3ccc(OC)cc3)n[nH]c2=S)cc1 | 0.1 | -2.9 | / | -6.1 | 0.9 | -7.2
CCc1cc2c(=O)c(-c3nc4ccccc4n3C)coc2c(CN2CCC(C)CC2)c1O | / | -1.1 | 31.6 | -0.8 | / | 6.3

Screens from PubChem.
